Results as given in the supplement of paper PMC7380943.

How the values were obtained:
[1] = tested on: CLZ3 (HCA2 human fibroblast dual HR-NHEJ reporter); assay: NHEJ repair efficiency (GFP+ cells) relative to control (log10 fold); higher = more non-homologous end joining; details: 5 µM; doxycycline 0.5 ug/mL
[2] = tested on: CLZ3 (HCA2 human fibroblast dual HR-NHEJ reporter); assay: HR repair efficiency (tdTomato+ cells) relative to control (log10 fold); higher = more homologous recombination; details: 5 µM; doxycycline 0.5 ug/mL
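Wherever HR repair efficiency (tdTomato+ cells) relative to control is given: compound given one day before doxycycline, which switches on I-SceI endonuclease expression to create double-strand breaks within the integrated reporter.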
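Wherever NHEJ repair efficiency (GFP+ cells) relative to control is given: compound given one day ahead of doxycycline, which switches on I-SceI endonuclease to cut the chromosomally integrated reporter and create DSBs.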

| Compound | NHEJ repair efficiency (log10) [1] | HR repair efficiency (log10) [2] |
| --- | --- | --- |
| CC1(C)[C@@H](O[C@H]2O[C@H](C(=O)O)[C@@H](O)[C@H](O)[C@H]2O[C@@H]2O[C@H](C(=O)O)[C@@H](O)[C@H](O)[C@H]2O)CC[C@]2(C)[C@H]3C(=O)C=C4[C@@H]5C[C@@](C)(C(=O)O)CC[C@]5(C)CC[C@@]4(C)[C@]3(C)CC[C@@H]12 [Monoammonium glycyrrhizinate] | -0.145 | -0.0779 |
| O=C1/C(=C2\Nc3ccccc3C2=O)Nc2ccccc21 [Indigotin] | 0.00962 | -0.105 |
| C[C@H]1[C@H](C)CC[C@]2(C(=O)O[C@@H]3O[C@H](CO[C@@H]4O[C@H](CO)[C@@H](O[C@@H]5O[C@H](C)[C@H](O)[C@@H](O)[C@H]5O)[C@H](O)[C@H]4O)[C@@H](O)[C@H](O)[C@H]3O)CC[C@]3(C)C(=CC[C@@H]4[C@@]5(C)C[C@@H](O)[C@H](O)[C@@](C)(CO)[C@@H]5CC[C@]43C)[C@H]12 [Asiaticoside] | -0.0035 | -0.0111 |
| C/C=C/c1cc(OC)c2c(c1)C(C)C(c1ccc(O)c(OC)c1)O2 (stereo not drawn) [Dehydrodiisoeugenol] | -0.00267 | -0.0825 |
| C[C@@H]1CCCCCCCCCCCCC(=O)C1 [Muscone] | 0.1 | 0.229 |
| COc1ccc2c(c1O)-c1c(O)c(OC)cc3c1[C@H](C2)[N+](C)(C)CC3 [Magnoflorine iodide] | 0.122 | -0.0243 |
| COc1ccc2c(c1OC)CN(C)CCc1cc3c(cc1C(=O)C2)OCO3 [Allocryptopine] | 0.0337 | 0.04 |
| COc1ccc(-c2coc3cc(O)ccc3c2=O)cc1 [Formononetin] | -0.06 | 0.128 |
| COc1ccc(-c2cc(=O)c3c(O)cc(O)cc3o2)cc1 [Acacetin] | -0.203 | 0.0794 |
| O=Cc1ccc(O)c(O)c1 [Protocatechuic aldehyde] | -0.212 | -0.256 |
| OC[C@H]1O[C@@H](Oc2cc(O)cc(/C=C/c3ccc(O[C@@H]4O[C@H](CO)[C@@H](O)[C@H](O)[C@H]4O)cc3O)c2)[C@H](O)[C@@H](O)[C@@H]1O [Mulberroside A] | 0.049 | 0.234 |
| COc1cc(C(=O)OCCCCNC(=N)N)cc(OC)c1O [Leonurine] | -0.042 | 0.0155 |
| Cn1c(=O)c2c(ncn2CC2OCCO2)n(C)c1=O [Doxofylline] | 0.101 | 0.0399 |
| CC(C)(O)[C@H](O)COc1c2ccoc2cc2oc(=O)ccc12 [Oxypeucedanin Hydrate] | -0.0248 | 0.00711 |
